We go through 25 molecules from PubChem BioAssay (NCATS).

The nature of assay [1]: qHTS for Inhibitors of Cell Surface uPA Generation: Validation Assay (AID 493164).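 Also: RAW 264.7 macrophage cells exposed to compound for 18 h.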 The method, boiled down:
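ATP-Lite luminescence read-out: ATP remains high when uPA activity-dependent LF translocation into the cytoplasm is blocked. RAW 264.7 cells, 18 h compound exposure at 37 C; 7-point titration, 2.45 nM to 38.3 uM final.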
On the technique in general: Quantitative high-throughput screening tests each substance at several concentrations.

For assay [2], the target named is Galactokinase (Homo sapiens) (UniProt P51570). Put plainly: qHTS Validation Assay for Inhibitors of Human Galactokinase (GALK) (AID 493189). A digest of the protocol:
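5 nM GALK / 100 uM galactose / 35 uM ATP, 20 mM HEPES pH8.0, 5 mM MgCl2, 60 mM NaCl, 1 mM DTT, 0.01% BSA (final). RT 1 h; Kinase-Glo Plus luminescence.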

Assay [3] is described as follows: Validation screen for small molecules that induce DNA re-replication in SW480 colon adenocarcinoma cells (AID 504364). The method, boiled down: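 Image-based qHTS: compounds were incubated with SW480 cells for 48 hr, nuclei stained with Hoechst, and per-nucleus fluorescence intensity scanned to flag cells with excess DNA content.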
Assay [4] has as its target Peptidyl-prolyl cis-trans isomerase NIMA-interacting 1 (Homo sapiens) (UniProt Q13526). The experiment in a line: qHTS Validation Assay to Find Inhibitors of Pin1 (AID 504536; active = well fitted inhibition curve with a large enough effect in the polarisation, with a control signal flat, not every such curve was filed as active; the % refers to the polarisation). The method, boiled down: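 Fluorescence polarization competition: compounds (titration) displace HiFluor-488-labeled Pin1-1b peptide from Pin1 (0.3 uM final) in pH 7.5 HEPES buffer with DTT, 10 min at room temperature; %Activity normalized to no-enzyme wells, curves fitted.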

For assay [5], the target named is Phosphoglycerate kinase, glycosomal (Trypanosoma brucei brucei) (UniProt P07378). Put plainly: qHTS Validation Assay to Find Inhibitors of Phosphoglycerate Kinase (AID 504547). Also: potency is read from the fitted curve at half-maximal effect. The method, boiled down:
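In TEA buffer (100mM, pH 7.6) containing 5mM MgCl2 and 0.01% Tween-20, the GAPDH-coupled PGK reaction proceeded for 60 minutes at room temperature before a single luminescence reading using Kinase-Glo Plus.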

Assay [6] has as its target phosphoglycerate mutase (Leishmania major) (UniProt Q4Q090). Put plainly: qHTS Validation Assay to Find Inhibitors of Phosphoglycerate Mutase (AID 504548). Also: series mostly up to about 58 µM. The following applies: Potency: inhibition qHTS. A digest of the protocol: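 Lm PGAM at 1.25 nM final with substrate in 100 mM TEA pH 7.6, 5 mM MgCl2, 0.01% Tween-20; 45 min at room temperature. Kinase-GloPlus added, 10 min, end-point luminescence read.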

Assay [7] has as its target Ubiquitin carboxyl-terminal hydrolase 1 (Homo sapiens) (UniProt O94782). Put plainly: Inhibitors of USP1/UAF1: Pilot qHTS (AID 504865). Also: nearly all actives have a fitted effect of over 35% in size. Also: potency is read from the fitted curve at half-maximal effect. The method, boiled down:
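In 50mM HEPES pH 7.8 containing 0.5mM EDTA, 1mM TCEP, 0.1 mg/ml BSA and 0.01% Tween-20, 1nM USP1/UAF1 is exposed to compound for 15 min, then Ub-Rho (150nM final) is added and fluorescence is read over time.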

The nature of assay [8]: qHTS for Inhibitors of ATXN expression: Validation (AID 588378). Also: nearly all actives have a fitted effect of over 75% in size. Also: potency is read from the fitted curve at half-maximal effect. A digest of the protocol: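 Compounds were pinned onto attached HEK293 cells carrying an ATXN2-firefly luciferase construct and incubated 24 hrs at 37 degrees C. Each well then received a fluorescent viability reagent followed by luciferase substrate for end-point luminescence.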
Assay [9] has as its target DNA dC->dU-editing enzyme APOBEC-3G (Homo sapiens) (UniProt Q9HC16). Put plainly: qHTS for inhibitors of Vif-A3G interactions: Validation (AID 588379). A digest of the protocol: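 Yellow fluorescence (Ex 488, Em 500-530) of Vif-coexpressing HeLa A3G-eYFP cells, scanned by Acumen cytometer, reports blocked A3G degradation. Cells plated at 700/well overnight at 37 deg C before compound addition, then a further overnight compound incubation at 37 deg C.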

Assay [10] is described as follows: qHTS for Inhibitors of ATXN expression: Validation of Cytotoxic Assay (AID 588349). A digest of the protocol:
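Titrated compounds are added to cultured HEK293 cells, which are then held at 37 degrees C for 72 hr; loss of intracellular ATP, measured with CellTiter Glo, indicates toxicity.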

Results filed as inconclusive are left out. The source made the active and inactive calls. Unless noted, calls follow the shape of the dose curve; as a rule, active = well fitted curve in the direction sought with a large enough effect; inconclusive = small, poorly fitted or top-dose-only effect, or another doubt; inactive = no such curve, though single readings can be large; an effect the other way counts as inactive or inconclusive.

Sequence of DNA dC->dU-editing enzyme APOBEC-3G (Homo sapiens) (Q9HC16 whole entry, looked up): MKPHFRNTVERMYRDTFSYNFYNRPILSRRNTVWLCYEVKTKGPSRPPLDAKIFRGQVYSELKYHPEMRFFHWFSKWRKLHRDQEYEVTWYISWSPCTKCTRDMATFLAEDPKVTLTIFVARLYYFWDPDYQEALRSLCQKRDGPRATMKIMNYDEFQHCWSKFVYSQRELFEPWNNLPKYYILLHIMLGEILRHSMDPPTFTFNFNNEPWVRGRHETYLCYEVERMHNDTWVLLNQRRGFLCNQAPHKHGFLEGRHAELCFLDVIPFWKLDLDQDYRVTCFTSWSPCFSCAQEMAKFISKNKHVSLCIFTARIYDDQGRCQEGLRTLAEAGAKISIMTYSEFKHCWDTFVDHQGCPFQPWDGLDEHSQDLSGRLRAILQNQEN
Sequence of Galactokinase (Homo sapiens) (P51570 whole entry, looked up): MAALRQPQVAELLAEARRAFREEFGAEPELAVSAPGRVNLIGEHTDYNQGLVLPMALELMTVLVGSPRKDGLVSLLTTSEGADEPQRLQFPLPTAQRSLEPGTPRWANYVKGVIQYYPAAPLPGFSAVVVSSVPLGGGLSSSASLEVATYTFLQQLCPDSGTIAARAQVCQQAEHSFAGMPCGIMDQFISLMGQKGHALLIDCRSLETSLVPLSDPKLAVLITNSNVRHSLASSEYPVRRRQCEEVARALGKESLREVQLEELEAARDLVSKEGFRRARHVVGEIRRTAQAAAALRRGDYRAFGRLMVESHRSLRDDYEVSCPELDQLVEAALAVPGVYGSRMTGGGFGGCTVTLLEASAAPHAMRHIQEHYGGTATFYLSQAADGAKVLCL
Sequence of phosphoglycerate mutase (Leishmania major) (Q4Q090 1-553): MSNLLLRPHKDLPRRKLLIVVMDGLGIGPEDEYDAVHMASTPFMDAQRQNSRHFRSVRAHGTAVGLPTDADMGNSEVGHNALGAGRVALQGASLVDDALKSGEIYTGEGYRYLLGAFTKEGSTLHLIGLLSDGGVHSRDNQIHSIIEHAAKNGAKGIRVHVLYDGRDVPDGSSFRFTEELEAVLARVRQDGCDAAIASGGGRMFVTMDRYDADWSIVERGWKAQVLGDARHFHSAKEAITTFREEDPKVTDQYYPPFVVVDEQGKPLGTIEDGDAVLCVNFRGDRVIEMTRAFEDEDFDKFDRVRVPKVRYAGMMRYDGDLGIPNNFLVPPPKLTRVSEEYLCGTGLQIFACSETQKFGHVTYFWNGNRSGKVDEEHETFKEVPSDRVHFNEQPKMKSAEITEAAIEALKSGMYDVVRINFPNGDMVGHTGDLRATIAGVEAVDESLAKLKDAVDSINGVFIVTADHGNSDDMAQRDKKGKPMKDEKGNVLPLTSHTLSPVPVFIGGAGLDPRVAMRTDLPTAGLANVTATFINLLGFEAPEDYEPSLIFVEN
Sequence of Peptidyl-prolyl cis-trans isomerase NIMA-interacting 1 (Homo sapiens) (Q13526 whole entry, looked up): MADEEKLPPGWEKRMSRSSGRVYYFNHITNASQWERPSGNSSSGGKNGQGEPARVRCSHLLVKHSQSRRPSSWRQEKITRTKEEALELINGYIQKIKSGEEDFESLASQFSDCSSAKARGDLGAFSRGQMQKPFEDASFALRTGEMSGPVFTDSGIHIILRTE
Sequence of Phosphoglycerate kinase, glycosomal (Trypanosoma brucei brucei) (P07378 whole entry, looked up): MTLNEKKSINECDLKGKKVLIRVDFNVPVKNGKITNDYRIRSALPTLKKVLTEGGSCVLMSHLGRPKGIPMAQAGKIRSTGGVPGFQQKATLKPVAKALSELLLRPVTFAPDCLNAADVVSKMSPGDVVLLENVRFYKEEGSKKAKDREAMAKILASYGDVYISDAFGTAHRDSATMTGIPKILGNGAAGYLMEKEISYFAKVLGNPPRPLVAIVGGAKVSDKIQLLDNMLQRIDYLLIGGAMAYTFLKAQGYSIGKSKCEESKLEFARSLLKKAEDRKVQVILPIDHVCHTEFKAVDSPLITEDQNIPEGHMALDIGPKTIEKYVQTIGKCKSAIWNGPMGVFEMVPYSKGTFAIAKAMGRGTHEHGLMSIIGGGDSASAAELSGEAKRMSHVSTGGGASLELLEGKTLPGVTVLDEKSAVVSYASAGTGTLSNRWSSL
Sequence of Ubiquitin carboxyl-terminal hydrolase 1 (Homo sapiens) (O94782 whole entry, looked up): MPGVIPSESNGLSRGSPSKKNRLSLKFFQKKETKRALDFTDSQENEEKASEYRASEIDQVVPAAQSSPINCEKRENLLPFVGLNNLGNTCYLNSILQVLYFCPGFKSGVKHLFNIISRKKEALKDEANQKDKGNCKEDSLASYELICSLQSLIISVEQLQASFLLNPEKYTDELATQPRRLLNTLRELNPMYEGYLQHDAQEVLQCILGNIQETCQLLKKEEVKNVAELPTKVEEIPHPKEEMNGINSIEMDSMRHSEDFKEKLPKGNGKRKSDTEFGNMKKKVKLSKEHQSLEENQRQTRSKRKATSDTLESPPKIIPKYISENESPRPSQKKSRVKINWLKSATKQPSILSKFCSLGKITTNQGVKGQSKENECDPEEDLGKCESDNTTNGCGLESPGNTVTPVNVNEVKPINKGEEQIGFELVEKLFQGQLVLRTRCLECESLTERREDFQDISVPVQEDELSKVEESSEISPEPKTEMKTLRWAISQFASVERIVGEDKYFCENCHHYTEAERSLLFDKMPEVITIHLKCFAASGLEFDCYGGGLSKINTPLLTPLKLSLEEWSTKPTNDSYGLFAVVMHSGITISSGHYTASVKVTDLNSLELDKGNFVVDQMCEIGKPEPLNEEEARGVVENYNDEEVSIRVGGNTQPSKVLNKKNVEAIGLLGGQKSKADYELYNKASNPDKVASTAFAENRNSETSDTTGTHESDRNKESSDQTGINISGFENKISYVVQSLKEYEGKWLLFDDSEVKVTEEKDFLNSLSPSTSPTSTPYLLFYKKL

For `NCC(O)c1ccc(O)c(O)c1` (configuration not stated), the molecule was called inactive in assay [1]. For the same molecule, the Potency result in assay [2], in assay [3], in [4], in [6], in [7] and in [8] was “inactive” throughout. Further, the Potency in [5] was 4.78 µM (active).
In the case of `CNc1cc(NS(=O)(=O)c2ccc(N)cc2)nc(NC)n1`, the outcome in assay [1] was inactive. For the same molecule, the Potency entry in [2], in assay [3], in [4], in [5], in assay [6] and in assay [7] was “inactive” throughout. In assay [8], the Potency entry is “inactive”.
As for `CCN(CC)CCCCCCCCOC(=O)c1cc(OC)c(OC)c(OC)c1`, the result in [1] was inactive. The Potency result in assay [2], in assay [3], in [4], in assay [5], in assay [6] and in [7] was “inactive” throughout. Also, in [8], the Potency result is “inactive”.
As for `CCCc1c(-c2ccc(O)cc2)nn(-c2ccc(O)cc2)c1-c1ccc(O)cc1`, in [1], the molecule was called inactive. The Potency entry in assay [2], in assay [3], in [4], in assay [5], in assay [6] and in [7] was “inactive” each time. Besides, in assay [9], the Potency result was “inactive”.
Consider `C=C(C)C1CC=C(C(=O)O)CC1` (configuration not stated), for which, in [1], the result was inactive. The Potency entry in assay [2], in assay [3], in assay [4], in assay [5], in [6] and in assay [10] was “inactive” in each case. In [8], the Potency entry is “inactive”.
As for `C=C1C(=O)O[C@@H]2[C@H]3O[C@]3(C)CCC=C(C)CC[C@@H]12`, in assay [1], the call was inactive. Also, the Potency result in assay [2], in [3], in assay [4], in assay [5], in assay [6] and in assay [7] was “inactive” throughout. The Potency entry in assay [9] is “inactive”.
Regarding `CCCCC[C@H](CC(=O)NO)C(=O)N[C@H](C(=O)N1CCC[C@H]1CO)C(C)C`, the molecule was called inactive in assay [1]. For the same molecule, the Potency entry in [2], in assay [3], in [4], in assay [6] and in assay [7] was “inactive” throughout.
Regarding `COc1cc(N)c(Cl)cc1C(=O)OCCN1CCCCC1`, the call in assay [1] was inactive. The Potency result in assay [2], in assay [3], in assay [4], in assay [5], in [7] and in assay [10] was “inactive” throughout. For the same molecule, the Potency result in [8] is “inactive”.
For `CC(C)C[C@H](NC(=O)C1OC1C(=O)O)C(=O)NCCCCN=C(N)N` (some centres not stated), the call in [1] was inactive. Also, the Potency result in assay [2], in assay [3], in [4], in assay [6] and in assay [7] was “inactive” in each case.
On to `NOCC(=O)O`, for which the molecule was called inactive in [1]. The Potency result in assay [2], in assay [3], in assay [4], in assay [5], in assay [6] and in assay [7] was “inactive” in each case. For the same molecule, the Potency entry in assay [8] is “inactive”.
As for `Cn1c(=O)c2c(nc(/C=C/c3cccc(Cl)c3)n2C)n(C)c1=O`, the molecule was classed as inactive in assay [1]. The Potency entry in [2], in assay [3], in [4], in [5], in [6] and in [10] was “inactive” in each case. Also, the Potency result in assay [8] is “inactive”.
For the molecule `NC(=O)c1ccccc1`, in assay [1], the molecule was classed as inactive. In addition, the Potency result in assay [2], in assay [3], in [4], in assay [5], in assay [6] and in assay [7] was “inactive” throughout. In addition, the Potency result in assay [8] was “inactive”.
Regarding `CCCC[C@@]1(C2CCCC2)Cc2cc(OCC(=O)O)c(Cl)c(Cl)c2C1=O`, the call in assay [1] was inactive. Further, the Potency result in assay [2], in assay [3], in assay [4], in [5], in assay [6] and in [10] was “inactive” each time.
Turning to `O=C(O)c1ccccc1Nc1cccc(OCc2ccc3ccccc3n2)c1`, in [1], the outcome was inactive. In addition, the Potency result in assay [2], in assay [3], in assay [4], in assay [5], in [6] and in assay [10] was “inactive” in each case. Besides, the Potency entry in [8] and in assay [9] was “inactive” each time.
In the case of `OCC1NCC(O)C(O)C1O` (configuration not stated), the molecule was classed as inactive in [1]. Besides, the Potency result in assay [2], in assay [3], in [4], in assay [5], in assay [6] and in assay [7] was “inactive” throughout. Also, the Potency result in assay [8] was “inactive”.
For the molecule `O=C1C2C=CC=CC2=NC(=S)N1CCN1CCC(=C(c2ccc(F)cc2)c2ccc(F)cc2)CC1` (configuration not stated), the call in [1] was inactive. Also, the Potency result in assay [2], in assay [3], in assay [4], in assay [5], in assay [6] and in [7] was “inactive” throughout. For the same molecule, in assay [8], the Potency entry was “inactive”.
`CC1CNCCN1S(=O)(=O)c1cccc2cnccc12` (configuration not stated): in assay [1], the outcome was inactive. For the same molecule, the Potency result in assay [2], in [3], in [4], in [5], in assay [6] and in assay [7] was “inactive” in each case. The Potency in assay [8] is 22.4 µM (active).
Take `CCCOC(=O)c1c(-c2ccccc2)nc(CC)c(C(=O)SCC)c1CCC`: in assay [1], the result was inactive. Also, the Potency result in [2], in assay [3], in [4], in assay [5], in assay [6] and in assay [10] was “inactive” each time. In assay [8], the Potency result is “inactive”.
As for `CCOC(=O)C12CC1/C(=N/O)c1ccccc1O2` (configuration not stated), the molecule was classed as inactive in [1]. Further, the Potency result in [2], in [3], in assay [4], in assay [5], in assay [6] and in [7] was “inactive” each time. For the same molecule, the Potency result in assay [8] was “inactive”.
On to `CN1CCN(c2nc3cc(C(F)(F)F)ccc3n3cccc23)CC1`, for which, in assay [1], the outcome was inactive. Also, the Potency entry in assay [2], in [3], in assay [4], in assay [5], in [6] and in assay [7] was “inactive” in each case. Further, in [9], the Potency entry is “inactive”.
`CCCc1c(OCCCOc2ccc(OCC(=O)O)cc2)ccc(C(C)=O)c1O`: in assay [1], the molecule was classed as inactive. For the same molecule, the Potency entry in assay [2], in assay [3], in assay [4], in assay [5], in [6] and in assay [8] was “inactive” in each case. For the same molecule, in assay [7], the Potency is 79.4 µM (active).
`Nc1nc2ccc(Cl)cc2c2nc(-c3ccco3)nn12`: the call in assay [1] was inactive. The Potency result in assay [2], in assay [3], in assay [4], in assay [5], in assay [7] and in [10] was “inactive” each time. In assay [8], the Potency result was “inactive”.
Take `O=c1onc2n1-c1cc(Br)ccc1OC2`: in assay [1], the outcome was inactive. Further, the Potency result in [2], in [3], in assay [4], in assay [5], in assay [6] and in assay [10] was “inactive” throughout. In assay [8], the Potency result was “inactive”.
On to `Cn1cc(C(=O)OCC2CCN(CCNS(C)(=O)=O)CC2)c2ccccc21`, for which the molecule was called inactive in assay [1]. Further, the Potency result in assay [2], in assay [3], in assay [4], in assay [5], in assay [6] and in assay [10] was “inactive” throughout. In addition, in assay [9], the Potency entry is “inactive”.
On to `CNC(=O)c1cc2c(cn1)[nH]c1ccccc12`, for which, in [1], the outcome was inactive. Moreover, the Potency entry in assay [2], in assay [3], in assay [4], in [5], in [6] and in assay [7] was “inactive” throughout. In addition, the Potency entry in assay [8] and in assay [9] was “inactive” throughout.
